Screening data deposited in PubChem BioAssay by National Center for Advancing Translational Sciences (NCATS).
miR-21 act: qHTS Assay for Modulators of miRNAs and/orActivators of miR-21. HeLa miR-21 FLuc reporter, luciferase, 48 h. Potency, µM (top dose mostly 38.3 µM), without a hit: at the highest dose activity change, positive = activation, actives largely listed as activators. 340,000 tested, under 10 active. AID 2288, 2010;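 further: % of control where 0% means no effect; miR-21 action dims this reporter so a rising signal means less miR-21 action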
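Luminescence from a firefly luciferase reporter carrying a miR-21 binding site downstream, stably expressed under a CMV promoter in HeLa cells that make miR-21 endogenously, reports miRNA modulation after 48 h compound exposure up to approximately 40uM final.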
Pin1 inh: qHTS Assay to Find Inhibitors of Pin1 | Peptidyl-prolyl cis-trans isomerase NIMA-interacting 1 (Homo sapiens), Q13526 | actives 0.009% (n = 390,000) | Pin1 FP peptide displacement, HiFluor488, 10 min | Potency, µM (series often up to 115 µM), without a hit: at the top dose activity, negative = inhibition, actives largely listed as inhibitors | AID 504891, 2011; active means well fitted inhibition curve with a large enough effect in the polarisation, with a control signal flat, not every such curve was filed as active; inconclusive means small, poorly fitted or top-dose-only effect, or effect the other way, or a change in a side signal; inactive means no such curve, though single readings can be large or run the other way; the % refers to the polarisation; further: potency means the concentration at half of the fitted maximal effect; on the % scale 0 is the no-effect control and ±100 the full control effect
GLP-1R inv ag: qHTS of GLP-1 Receptor Inverse Agonists (Inhibition Mode); Glucagon-like peptide 1 receptor (Homo sapiens), P43220; HEK293 GLP-1R CRE-luciferase, luminescence, 24 h; GLP-1R form is constitutively active; Potency, µM (titrated, usually from 38.3 µM), for the others: at the top dose activity change, negative = inhibition, usual class: inhibitors; actives 1.6% (n = 410,000); further: potency means the concentration at half of the fitted maximal effect; on the % scale 0 is the no-effect control and ±100 the full control effect; nearly all actives have a fitted effect of over 55% in size
Target sequence (P43220 whole entry, looked up): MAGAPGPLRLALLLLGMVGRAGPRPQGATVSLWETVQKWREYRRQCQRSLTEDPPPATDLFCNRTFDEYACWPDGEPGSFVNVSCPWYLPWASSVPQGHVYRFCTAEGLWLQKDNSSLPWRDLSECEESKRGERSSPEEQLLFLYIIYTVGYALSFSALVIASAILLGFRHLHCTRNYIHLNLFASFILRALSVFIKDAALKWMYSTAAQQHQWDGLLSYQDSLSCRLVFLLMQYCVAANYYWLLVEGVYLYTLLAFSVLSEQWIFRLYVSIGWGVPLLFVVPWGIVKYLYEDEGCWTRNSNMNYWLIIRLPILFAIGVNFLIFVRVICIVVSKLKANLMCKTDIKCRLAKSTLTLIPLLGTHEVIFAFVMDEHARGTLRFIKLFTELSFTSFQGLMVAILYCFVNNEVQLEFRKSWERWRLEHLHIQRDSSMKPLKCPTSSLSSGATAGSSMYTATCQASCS
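Stable HEK293 clone (constitutively active GLP-1R + cAMP-response luciferase); 200 cells/uL plated, 12 h pre-culture, compound 24 hr, 37 deg C/5% CO2; detection reagent 12 min RT; luminescence.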
HEK293 tox: qHTS of GLP-1 Receptor Inverse Agonists: Cytotox Screen; actives 0.13% (n = 410,000); Potency, µM (titrated, usually from 38.3 µM), for the others: at the top dose activity change, negative = inhibition, most hits filed as inhibitors; AID 624418, 2012; HEK293 cAMP-luciferase reporter cells, luminescence, 24 h;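 further: loss of luciferase light is scored as toxicity; potency means the concentration at half of the fitted maximal effect; on the % scale 0 is the no-effect control and ±100 the full control effect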
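Here, cytotoxicity is scored as loss of luminescence. The MLSMR collection was tested on cells seeded in medium containing 10% Nu serum, with a 24 hr compound exposure preceded by 12 hours of culture.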
PTHR1 agonist: qHTS for PTHR1 Agonists: Primary Screen | HEK293 GP2 PTHR1 cells, GloSensor cAMP luminescence, 1 h | Potency, µM (top dose mostly 115 µM), inactives show at the highest dose activation, hits mostly activators | actives 0.075% (n = 410,000) | AID 743266, 2014; further: potency means the concentration at half of the fitted maximal effect; nearly all actives have a fitted effect of over 55% in size
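HEK-293-derived GP2 cells expressing PTHR1 and a GloSensor cAMP reporter, 3,000/well, plated overnight, given luciferin plus IBMX (each 0.5 mM as added) for 1 h at 37 °C, then compound for 1 h at 37 °C. Luminescence was read after 15 min at room temperature.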
GLP1R ag: qHTS of GLP-1 Receptor Agonists; actives 0.007% (n = 380,000); HEK293 GLP-1R CRE-luciferase, luminescence, 4-6 h; cells express a hypersensitive GLP-1R form; Potency, µM (titrated, usually from 45.6 µM), without a hit: top-dose activation, hits mostly activators; Glucagon-like peptide 1 receptor (Homo sapiens), P43220; further: potency means the concentration at half of the fitted maximal effect; % of control where 0% means no effect
Starred values were filed as active, the others as inactive; i = inactive; u = inconclusive; x = not tested or not shown; [ ] = another dose, or the depositor's remark. Rows were chosen to be rich in hits. Some 1.7% of all compounds tested hit in one or more screens of this group. Unless noted, the call rests on the fitted dose curve; in most records, active means well fitted curve in the direction sought with a large enough effect; inconclusive means small, poorly fitted or top-dose-only effect, or another doubt; inactive means no such curve, though single readings can be large; an effect the other way counts as inactive or inconclusive.

SMILES	miR-21 act	Pin1 inh	GLP-1R inv ag	HEK293 tox	PTHR1 agonist	GLP1R ag
CC[C@@H](C(=O)[C@@H](C)[C@@H](O)[C@H](C)CCc1ccc(C)c(O)c1C(=O)O)[C@H]1O[C@](CC)([C@H]2CC[C@](O)(CC)[C@H](C)O2)C[C@@H]1C	23.9%	-18.0%	10µM*	10µM*	-55.0%	-11.2%
C#CCOCCOCCOCCNc1nc(N2CCN(C(=O)CCCCCCCCCCNC(=O)Cn3cc(C[C@@H](C)O)nn3)CC2)nc(N2CCN(C(=O)CCCCCCCCCCNC(=O)[C@H](CCCCN)n3cc(C[C@@H](C)CC)nn3)CC2)n1	x	130.6%	u	u	17.8µM*	-12.0%
O=C(NCCCN1CC1)Nc1cccc2ccccc12	x	-2.7%	0.0%	6.8%	12.1%	-2.9%
CCOc1cc(CNCCO)cc(Br)c1OCc1ccc(Cl)cc1	u	1.4%	u	u	-8.0%[57.5 µM]	-5.4%
CCCOc1ccc(C(=O)C(CN2CCOCC2)c2ccccc2)cc1 (stereo not drawn)	u	2.2%	7.08µM*	u	i	-9.8%
CCN1CCN(Cc2ccc(NC(=O)c3ccc(C)c(NC(=O)C(=O)c4c[nH]c5ccccc45)c3)cc2C(F)(F)F)CC1	u	13.5%	5.62µM*	u	-24.9%	-6.7%
CCOC(=O)c1[nH]c2ccc(OC)cc2c1NC(=S)N1CCN(c2ccccc2OC)CC1	19.1%	-3.2%	u	u	i	0.9%
[Hg+][c]1ccccc1	x	x	x	x	x	-7.9%
Cc1ccc(SCCNC(=O)c2cccc([N+](=O)[O-])c2C)cc1	5.2%	6.2%	u	72.4%	-38.1%	1.9%
CC(C)c1cc(C(=O)OCC(=O)NC(=O)NCc2ccco2)c(O)c(C(C)C)c1	17.5%	u	3.55µM*	u	i	5.0%
CCOC(=O)c1cccc(NC(=O)c2cnc(N3CCCCC3)c3ccccc23)c1	15.9%	6.5%	u	0.6%	-34.6%	x
CN(C)CC(C(=O)Cc1ccccc1)c1ccccc1 (stereo not drawn)	x	-7.4%	5.01µM*	u	-25.6%	-8.2%
C=C[C@]1(C)C=C2C(=O)[C@@]3(O)OC(=O)[C@@]4(CCCC(C)(C)[C@H]34)[C@@]2(O)CC1	x	x	u	u	-62.8%	-18.0%
CNc1cc(Cl)c2nonc2c1[N+](=O)[O-]	u	-18.3%	u	7.94µM*	-21.1%	-10.7%
Cc1cccc(N(CC(=O)NCCSc2ccc(Cl)cc2)S(=O)(=O)c2ccccc2)c1C	u	-4.3%	10µM*	-4.6%	i	x
CC(C)c1ccc(C(=O)CC2(O)C(=O)N(CCc3ccccc3)c3ccc(Cl)cc32)cc1 (stereo not drawn)	u	4.7%	u	u	i	-13.2%
CC1CCN(C(=O)N2c3ccccc3Sc3ccccc32)CC1	12.8%	6.8%	2µM*	-9.4%	-3.2%	14.9%
CC(C)[C@@]1(NC(=O)[C@H]2C[C@H]3c4cccc5[nH]cc(c45)C[C@@H]3N(C)C2)O[C@]2(O)[C@H]3CCCN3C(=O)CN2C1=O (tested in a mixture with another compound)	x	x	x	x	x	4.3%
CN1CCN(c2ccccc2N)CC1	3.5%	-2.3%	0.4%	-9.5%	i	-9.4%
